# Screens (PubChem)
# Only some compounds are listed: those with a hit (about 3.1% of all), similar ones and a draw of the others.
# MEKK2wt PB1 HTS: raises or lowers MEK5 binding to wildtype human MEKK2 PB1 domain; bead flow cytometry, Alexa488-MEK5 binding to MEKK2 WT; actives lie on both sides; AID 1531; Q9Y2U5; hit rate 1.1% among 290,000; binding response (% of control), % at 10 µM; in the data active = binding response below about 67% or above about 130%
# PREPL inhibitor: inhibitors of human prolyl oligopeptidase-like enzyme PREPL. Q4J6C6. recombinant PREPL, fluorescence polarization activity-based probe. inhibition, % at 5.96 µM. hit rate 0.68% among 320,000; in the data active = inhibition above about 43%;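 also: 0% = enzyme with DMSO and 100% = wells lacking enzyme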
# ATG4B inh: inhibitors of human ATG4B cysteine protease. Q9Y4P1. ATG4B cleavage of LC3-PLA2, NBD-HPC fluorescence, 1 h. inhibition, % at 8.33 µM. hit rate 0.51% among 340,000; in the data active = inhibition above about 40%
# Target sequence (Q9Y4P1 whole entry, looked up): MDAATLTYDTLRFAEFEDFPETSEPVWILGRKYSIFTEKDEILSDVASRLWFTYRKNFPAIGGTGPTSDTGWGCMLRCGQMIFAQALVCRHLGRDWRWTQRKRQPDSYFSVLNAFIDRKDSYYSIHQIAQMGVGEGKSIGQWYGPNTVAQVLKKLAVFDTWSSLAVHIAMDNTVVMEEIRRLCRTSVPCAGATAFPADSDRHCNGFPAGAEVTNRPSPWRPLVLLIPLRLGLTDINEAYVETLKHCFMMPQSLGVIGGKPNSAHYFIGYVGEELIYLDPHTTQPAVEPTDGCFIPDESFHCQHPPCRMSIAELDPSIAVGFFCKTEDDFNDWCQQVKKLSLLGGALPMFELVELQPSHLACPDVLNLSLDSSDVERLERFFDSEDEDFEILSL
# MEKK2 mut-MEK5: signal of MEK5 binding to mutant human MEKK2 PB1 domain. bead flow cytometry, Alexa488-MEK5 binding to MEKK2 mutant. hit rate 0.35% among 290,000. percent response, % at 10 µM; in the data active = percent response above about 24%, passing the limit was not always enough
# MEKK3 PB1 HTS: MEKK3-MEK5 PB1 interaction, increase or decrease; bead-based flow cytometry, Alexa488-MEK5 binding to MEKK3; actives lie on both sides; 0 = blocked by unlabeled MEK5, 100 = vehicle; binding response (% of control), % at 10 µM; hit rate 1.4% among 290,000;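 active = binding response more than 3 SD above or below the average of its plate-row segment, actives on both sides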;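 also: Alexa488 bead fluorescence after subtracting the streptavidin-only scavenger bead signal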
# UBC13 polyUb: human UBC13 polyubiquitination inhibition; inhibition, % at 20 µM; hit rate 0.47% among 330,000; P61088; AID 485273; UBC13 polyubiquitin chain formation, TR-FRET; in the data active = inhibition above about 45%, passing the limit was not always enough
# Target sequence (P61088 whole entry, looked up): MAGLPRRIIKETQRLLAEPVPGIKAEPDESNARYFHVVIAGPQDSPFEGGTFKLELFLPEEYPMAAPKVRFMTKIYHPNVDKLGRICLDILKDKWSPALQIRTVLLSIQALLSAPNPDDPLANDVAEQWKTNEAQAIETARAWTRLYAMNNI
# MEKK2wt confirm: raises or lowers MEK5 binding to wildtype human MEKK2, retest; hit rate 2.4% among 5,900; bead flow cytometry, Alexa488-MEK5 binding to MEKK2 WT; actives lie on both sides; shares compounds with MEKK3 PB1 HTS; binding response (% of control), % at 10 µM; in the data active = binding response below about 16% or above about 210%; inactive = in between
# MEKK2mut confirm: signal of MEK5 binding to mutant human MEKK2, retest; shares compounds with MEKK3 PB1 HTS; hit rate 2% among 5,900; bead flow cytometry, Alexa488-MEK5 binding to MEKK2 mutant; AID 1893; percent response, % at 10 µM; in the data active = percent response mostly above about 71%, no sharp cut-off; inactive = mostly below about 38%;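 also: higher means compound restores mutant binding toward wildtype level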
# MEKK3-MEK5 inh: confirmation of inhibitors of MEK5 binding to human MEKK3; shares compounds with MEKK3 PB1 HTS; bead flow cytometry, Alexa488-MEK5 binding to MEKK3; stronger effect = lower value; binding response (% of control), % at 10 µM; hit rate 1.8% among 5,900;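 active = binding response below 72% of control, or above a set upper limit, though filed actives all read lower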;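 also: 100% = DMSO only wells and 0% = binding blocked by excess unlabeled MEK5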
# Active calls of the source: *; i = inactive; ? = inconclusive; nt = no result shown; [ ] = dose if it differs, or a comment.
SMILES,MEKK2wt PB1 HTS,PREPL inhibitor,ATG4B inh,MEKK2 mut-MEK5,MEKK3 PB1 HTS,UBC13 polyUb,MEKK2wt confirm,MEKK2mut confirm,MEKK3-MEK5 inh
Cc1ccc(C(=O)NCCCNCCCNC(=O)c2ccc(C)nc2)cn1,105.0,5.8,2.2,9.0,101.0,24.4,nt,nt,nt
CCOP(=O)(c1ccccc1)C(O)c1ccc(F)cc1 (stereo not given),107.0,2.5,-1.0,0.0,144.0*,2.1,61.0,-16.0,86.0
COc1cc(NC(=O)C(C)Oc2ccccc2)cc(OC)c1 (stereo not given),0.0*[inhibitor],-2.4,-5.0,-27.0,0.0*[inhibitor],5.5,104.0,6.0,107.0
Cc1nn(C)c(C)c1NC(=O)COc1ccc(Cl)cc1Br,nt,21.0,2.1,nt,nt,-5.0,nt,nt,nt
CCC(C)C(NC(=O)/C(=C\c1ccccc1)NC(=O)c1ccc(OC)cc1)C(=O)O (stereo not given),101.0,2.2,-6.3,-4.0,107.0,-6.5,nt,nt,nt
CCN1CCN(C(c2ccccc2)c2nnnn2Cc2ccccc2)CC1 (stereo not given),139.0*,-8.3,-5.5,9.0,144.0*,5.4,114.0,17.0,108.0
O=C(CSc1nnc(-c2ccccc2)n1C1CCCCC1)N1CCCC1,79.0,7.8,2.1,-8.0,74.0*[inhibitor],3.6,112.0,8.0,111.0
Cc1c(-n2c(-c3ccccc3)nc3ccccc3c2=O)c(=O)n(-c2ccccc2)n1C,102.0,-5.9,-5.7,-2.0,102.0,-6.8,nt,nt,nt
O=C(CCc1nnc(C2(c3ccc(Cl)cc3)CCC2)o1)NCCCn1cccn1,90.0,-4.8,-0.6,-11.0,96.0,9.6,nt,nt,nt
COc1ccc(OC2C(=O)N(CCc3ccc(OC)c(OC)c3)C2c2ccc3c(c2)OCO3)cc1 (stereo not given),101.0,17.4,2.2,9.0,104.0,0.6,nt,nt,nt
CCn1c(=O)c2cc(C(=O)NCCOC)sc2c2ccccc21,114.0,1.7,-10.7,9.0,109.0,22.2,nt,nt,nt
CN1/C(=C\C=C2/SC(=S)NC2=O)C(C)(C)c2ccccc21,83.0,i,-29.0,-7.0,99.0,-427.5,nt,nt,nt
Cc1cc(/C=C(\C#N)C(=O)N2CCOCC2)c(C)n1C1CCCC1,87.0,-5.3,0.3,-13.0,88.0,2.4,nt,nt,nt
Cc1cc(C(C)(C)C)ccc1OCCOCCN1CCCC1,110.0,3.0,-4.1,1.0,136.0*,8.6,108.0,-2.0,100.0
COc1ccc2[nH]c3c(C)c4ccncc4c(C)c3c2c1,177.0*,33.4,-34.7,53.0*,118.0,?,243.0*,88.0*,111.0
N=c1n(CCN2CCOCC2)c2ccccc2n1CC(=O)c1cccc([N+](=O)[O-])c1,22.0*[inhibitor],15.6,-8.6,-19.0,12.0*[inhibitor],0.1,109.0,9.0,107.0
S=c1sc(SCCOc2ccccc2)nn1-c1ccccc1,104.0,-24.6,4.7,1.0,132.0*,11.5,96.0,-3.0,101.0
CN1CCC(NCCC(c2ccc(F)cc2)c2ccc(Cl)cc2)CC1 (stereo not given),10.0*[inhibitor],nt,-1.6,-49.0,4.0*[inhibitor],14.7,150.0,37.0,106.0
O=C1CCN(C(=O)Nc2ccccc2Cl)N1,57.0,5.7,0.8,-24.0,48.0*[inhibitor],-8.9,104.0,3.0,105.0
CCN(C(=O)c1ccco1)c1nnc(-c2ccc(OC)cc2)s1,78.0,1.4,-8.5,4.0,66.0*[inhibitor],36.6,104.0,-2.0,103.0
O=C(NCc1cccnc1)c1cccc(OC2CCN(Cc3ccc(CO)o3)CC2)c1,109.0,12.6,5.9,5.0,100.0,-2.9,nt,nt,nt
CC/C(=C\c1oc2cc3ccccc3cc2[n+]1CC)Nc1ccccc1,389.0*,15.0,-7.0,464.0*,135.0*,12.2,92.0,-88.0*[inhibitor],81.0
COc1ccc(-c2csc(NC(=O)c3ccc(S(=O)(=O)N4CCc5ccccc5C4)cc3)n2)c(OC)c1,88.0,-3.4,13.1,-3.0,83.0,-0.1,nt,nt,nt
O=C(NNC(=O)C1CCN(S(=O)(=O)c2ccc(Cl)cc2)CC1)c1ccc(Cl)cc1,109.0,-10.3,-9.9,4.0,111.0,28.6,nt,nt,nt
CCOc1ccc(NC(=O)c2ccc(OC)cc2)cc1,112.0,-3.8,5.8,6.0,126.0*,6.4,99.0,-1.0,97.0
SMILES,MEKK2wt PB1 HTS,PREPL inhibitor,ATG4B inh,MEKK2 mut-MEK5,MEKK3 PB1 HTS,UBC13 polyUb,MEKK2wt confirm,MEKK2mut confirm,MEKK3-MEK5 inh
CCOc1ccc(/C=N/NC(=O)c2cc3ccccc3cc2OC)cc1,99.0,0.5,11.0,-1.0,104.0,1.6,nt,nt,nt
COc1ccc(/C=C/C(=O)NCC(=O)N/N=C/c2cc(Br)ccc2OC)cc1,105.0,-2.5,17.8,91.0*,101.0,-10.4,94.0,-3.0,96.0
COc1ccccc1CNC(=O)c1ccc(OCc2c(C)noc2C)c(OC)c1,1.0*[inhibitor],0.6,5.4,-42.0,2.0*[inhibitor],-8.1,105.0,1.0,102.0
Cc1ccc(NC(=O)CSCC(=O)OC(C)C(=O)Nc2ccccc2C)cc1 (stereo not given),nt,nt,3.8,nt,nt,4.0,nt,nt,nt
COc1ccc(/C=C(\NC(=O)c2ccc(C)cc2)C(=O)NCCCN2CCOCC2)cc1OC,96.0,9.2,-5.4,-4.0,96.0,-3.2,nt,nt,nt
N#CNC(N)=Nc1cccc(Cl)c1,126.0,6.8,-7.4,8.0,122.0*,8.4,101.0,-2.0,100.0
O=C(O)CNC(=S)N(Cc1ccccc1Cl)C1CCCCC1,63.0,14.3,-3.5,-14.0,48.0*[inhibitor],-6.1,87.0,-11.0,85.0
OC(COC(c1ccc(Cl)cc1)c1ccc(Cl)cc1)CN1CCCC1 (stereo not given),140.0*,-29.6,-5.2,14.0,105.0,19.9,126.0,20.0,102.0
Cc1ccc(S(=O)(=O)Nc2ccc(-c3ccc4nncn4n3)cc2)cc1,nt,-10.7,-6.6,nt,nt,-0.2,nt,nt,nt
COc1cc(C(CCN2CCOCC2)c2c(OC)cc(OC)c3c(-c4ccccc4)cc(=O)oc23)cc(OC)c1OC (stereo not given),nt,nt,5.4,nt,nt,nt,nt,nt,nt
Cc1nc2c3cc(F)ccc3n(Cc3ccccc3)c2s1,111.0,5.5,2.4,-1.0,155.0*,3.1,104.0,7.0,105.0
